Among all 53,000 sequences or so, about 3,700 (7%) were called active. This is one part of a sample in which actives are shown more often than they occur.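 The calls were made as follows: active = gene knockdowns whose robust z-score for IL-1 alpha signal is at least 2 or at most -2, so actives lie on both sides; inactive = the rest.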
Assay: Components of the Cytosolic LPS Sensing Pathway: Gene Identification via Genome-wide siRNA Screen;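 also: robust z of the log signal after scaling to non-targeting control siRNA wells of the plate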
Conditions: RAW264.7 macrophages, IL-1a HTRF, actives lie on both sides, screened at 100 nM (by protocol), cells primed 5 h with Pam3CSK4 first
In short: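 Three distinct siRNAs per gene were tested singly at 100 nM in RAW264.7 macrophages. Following Pam3CSK4 priming and 24 hour LipidA transfection, IL-1a secretion was read by HTRF.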

z-score, active:
CCACUGUGAGACACAUAAGTT against Muc4 -3.25, GGCAGAUCUGAUCAACGGATT against Mtln -2.14, GGAGUAAACCUACUGCUCATT against Esam 2.14, GGAAAUCAGAGAAUACUUCTT against Mfsd14b 2.04, GGGAAUUUUGAAAAGGCUGTT against Nphp3 2.12, GGACACAAAUGACAUCAACTT against Sirpa 2.13, GCUUGACCCUACACUACAGTT against Olfr1121 2.47, GGAGAACUUCAGUGAGUCCTT against Ambp -2.43, CUCUGUACUUGGGCAGGAATT against Cyp2c65 2.9, CGAAGUGGUUUUAUGUACUTT against Cdkn2b -2.39, GCCCACGUUUUAAGUCUACTT against Ap1s3 3.69, GCUAGAGACGAGAAGAUGATT against Ano10 -2.47, CCGUGGAACUUAAAUAGUUTT against Pard6g 2.66, GGGAAUUUGGGCAUGAUCATT against Olfr44 -2.02, GGAGAAACUCUUCAGGCUUTT against Tceal8 -2.19, GGGUUAGCCAGAGCUCUAATT against N4bp2l1 3.03, GGAAGAGUGACCUUAAGUCTT against Arhgap30 2.29, GCUUUACUCCAGAUGGAUCTT against Chaf1b 3.23, GCAACAAGAGGGCAGAAUGTT against Olfr518 -2.22

z-score, inactive:
GGCAGUUCAUGUUUAAAGATT against Fgfr1op2 -0.381, GGCUUUUAACACCUUCAUUTT against Clptm1l 0.495, GCCCAACCUGUCCAUACUUTT against Guca2b -0.193, GGAGUCUCUGAAGAAAACATT against Hus1 -0.596, AAAAGAUGCAUGUCUCCUUTT against Hbq1a -1.76, GGAAGCUGAUGGCUAUGACTT against Arc -0.943, GGAAACCUGAUUAUCAUCATT against Olfr791 -0.337, GGGAGUUUGAUUCUGACUCTT against Ank3 -0.264, GGCCAGAAUAUCAUCGUCATT against Rbks -0.163, GGAAAGAACAACAAAGGAGTT against Snx9 0.84, GGUGAUUACUCUUAUGUGATT against Slc7a8 -0.663, CCGCCAUAGGCUCCUUCAATT against Acat3 0.915, GCCAGUACUUAGGUCUAAGTT against Mrps25 1.24, GCCACUGGAGUAUAGCCAGTT against Pcnx3 0.019, GGCUUUGAAAGUUACUACUTT against Zfp609 1.22, GGACGAAGAGGAGAAAGAGTT against Ccdc184 -1.25, GCUAAGUGCUCGAAUCCGATT against Cnppd1 -0.326, GGGAAGAGUGGUGCAAUGATT against Olfr155 0.835, UACAUUAGUAGAAUGGAGGTT against Mageb3 -0.598, CCCUGCUAAAAUCGACCUGTT against Plekha8 -0.912, CGAGAAACAGAGUAUCAAGTT against Utp23 0.776, GGAUUUCUACAGGGUGUAUTT against Trim8 -1.19, GGCAUGAGGGCAAAUGAAATT against 4933434M16Rik -0.707, GGAACGUAAACUAAGCCCGTT against Foxb1 0.458, GGACUAGCAAGCUCUUCAGTT against Fancd2 -0.578, GCAGAAUCGCUUCAGUUCUTT against Tmed6 0.49, GCCAGUAUGCUGUAUGGCUTT against Bcas3 -0.712, CCCUGUACCUAGCUCAAGATT against Ecel1 -0.693, CCCACUCCUUCUAAAAGUUTT against Cyp3a13 -0.909, GGGAAAAUAUCUCAUAUCATT against Colec10 -0.944, GGCCAAUAAUGUGUUUCGUTT against Cmpk2 -0.632, AAGGUUUGGAAACUCAUUGTT against Zbtb25 -1.77, GGAAACAACCAUCGAGGUUTT against Cyp4x1 -0.31, GCUAAUCUAUCCGUGUCCUTT against B3gnt3 -0.522, CCAUACACAACAUUCCAGATT against Slc39a11 0.0339, GGGCCAAACCCAGAACUAUTT against Sema4g 1.5, GCAGAAGUGCUAUUCUUGUTT against Cnbp 0.108, GCAAUGUGACCAAGACAAUTT against Prelid1 0.739, GGUGACCAAAAAAGCUUUATT against Pax9 1.37, GGCACCUUAAUGCUGACUUTT against Sdc4 -0.694, GGCAGUUUGAGAUUGUGUCTT against Thbs2 -0.00379, GGUUUUUGGGAAUUGGCUUTT against Sfxn5 -0.0222, GGCACAAACUAGAUGCAGATT against Ccdc68 -0.669, GCGAGUUGAAGACUGAAGGTT against Ccdc68 1.44, CGUGUUCUAUGAUGGUAAUTT against Selenoo -0.197, GGAUGAGAAAUACUUUCGGTT against C8a 0.126, GGCAAUAUUUCAGAACCUGTT against Tfb2m 0.44, GCUUACUUCCAAGGUCUACTT against Ptch2 0.905, GGCUUGGAUUUUGAAAUACTT against Srcin1 -0.792, CCAGAUAAGCCUCAUCAAUTT against Scn5a -0.163, GCUAAUGAUUUCCGCUUUGTT against Tyw1 0.367, CCCAAACUGAAUUAAGCAGTT against Spata7 -0.515, GGAAUUUGAGAUUGAAUGUTT against Katnbl1 0.478, CGGAGCCAAAUACGAAGGGTT against Jph3 -0.548, GGAUGAAAACACUGAAUACTT against Olfr644 -0.714, GCUGUGACAGAAGCUUUCGTT against Vars2 -0.201, GCAGAGGGUUUUCCAAGCGTT against Ddx4 -0.631, GCGAGCAUGAAGUUAGUAATT against C230029F24Rik 0.914, GGCCAAGAAAAACUACUAUTT against Kcnk5 -0.706, GGCUUUAGGAAGAUCCUUGTT against Ilf2 -0.538, GGUGAUGAUGUCCAGAAGUTT against Kdm4d -0.913, GCACGAAGGUCGUUAUUAUTT against Wls -0.28, GGACAACUCAGAUUGGACUTT against Adprhl2 -1.22, GGCUUCCUCAUCGAUAUAATT against Ccnh 0.21, GGGAUAUUCAAAAUACUAGTT against Hells 0.653, GGAGAGUAAAUACCGACAGTT against Homer2 -0.133, UGAAGGCAAAUCACUCUUUTT against Olfr181 -0.042, CGGUAAACUGGUUUUACUUTT against Otulin 1.8, GCUCUAAAUGAACAUCUCATT against Snai3 0.322, GGGAAAAGCAAACACUAAUTT against C1d -1.84, GGUAGCUCUGAGACAAUUCTT against Pkhd1l1 0.857, GGACAUCUGGUUAUGAAUGTT against B3galt6 -0.111, GGUGGAGAAGAGUUUCUGCTT against Gpr132 0.375, GGGUGAAAAAGGAAUAAAGTT against Col7a1 0.344, CCUAAUACCUUCAGUGUUCTT against Ptcd3 0.865, CCAGAGUAAUUCAUCAUACTT against Agxt 0.172, CGAACAAGCCAUGUUUACATT against Gvin1 0.811, GGUUAAAUGCCCGCCAACATT against Eif2ak4 -0.876, CUCAGAUAUUCUUUUCCCATT against Olfr142 -1.25, GCACAAGAGGUAUCCUUGCTT against Gm5111 0.000682, GGCUAACUCCUUAAAACCUTT against Aldh18a1 -0.372, GCCAUUCUCCAACAAUCGATT against Evc -1.69, CCUGAUGGGUUACCUAUGCTT against Col25a1 -0.379, GGCCAAUCUCACCUGGACATT against Man2b1 -0.421, GCACUACACCUCCAGUUCGTT against Gne 0.164, GGCGUGCGAUAACACGCAATT against Med18 1.05, GGGCCACUUUCCAAUUCAATT against Tectb 0.817, GCUUUUGAAUGUGUGGACUTT against Ugt2b37 -0.938

Source: PubChem BioAssay AID1508600 (Functional Genomics Laboratory (NCATS/FGL), 2020)
